Screening results as filed in PubChem BioAssay.
Sampled rows, rich in hits. Any-hit rate of the full collection: about 12%.
BAZ2B block: inhibitors of human BAZ2B bromodomain; Q9UIF8; 360,000 compounds, 4.4% hits; Potency, µM (titrated, usually from 114 µM), for inactives: at the highest dose activity change, negative = inhibition, most hits filed as inhibitors; AlphaScreen BAZ2B-H3K14Ac peptide displacement; note: % is set by controls: 0 for no effect and ±100 for the full control effect; nearly all actives have a fitted effect of over 60% in size
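BAZ2B 50 nM plus b-H3(5-23)K14Ac 50 nM, PBS pH 7.4/0.01% Tween-20, 30 min RT; compound added (max 110 uM), 30 min RT; streptavidin donor/Ni-chelate acceptor beads 10 ug/mL final, 20 min dark; AlphaScreen read.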
G9a block: inhibitors of human histone lysine methyltransferase G9a | Q96KQ7 | G9a H3K9 monomethylation, AlphaScreen, 2 h | Potency, µM (highest dose often 102 µM), inactives show at the highest dose activity, negative = inhibition, actives largely listed as inhibitors | 350,000 compounds, 8.8% hits; note: % is set by controls: 0 for no effect and ±100 for the full control effect; nearly all actives have a fitted effect of over 75% in size
Target sequence (Q96KQ7 913-1193 limits assumed): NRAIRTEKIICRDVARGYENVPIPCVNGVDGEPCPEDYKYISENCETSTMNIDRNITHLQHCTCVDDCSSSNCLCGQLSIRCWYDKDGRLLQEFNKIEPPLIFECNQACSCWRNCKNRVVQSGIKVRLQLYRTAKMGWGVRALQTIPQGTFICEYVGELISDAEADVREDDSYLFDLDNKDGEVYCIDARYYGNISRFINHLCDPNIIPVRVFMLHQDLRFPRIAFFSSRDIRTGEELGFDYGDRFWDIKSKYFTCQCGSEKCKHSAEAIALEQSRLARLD
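Compounds were preincubated with 20 nM G9a for 15 min, after which biotinylated H3K9 peptide (500 nM) and SAM (20 uM) started a 2 h room-temperature reaction. Monomethylated product was quantified by antibody-based AlphaScreen chemiluminescence.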
JMJD2A Tudor inh: JMJD2A Tudor domain (human) inhibition. AlphaScreen JMJD2A-Tudor / H3K4me3 peptide binding. 390,000 compounds, 4.4% hits. Potency, µM (doses to about 114 µM), without a hit: at the top dose activity change, negative = inhibition, actives largely listed as inhibitors; note: % is set by controls: 0 for no effect and ±100 for the full control effect; nearly all actives have a fitted effect of over 50% in size
L3MBTL1 block: L3MBTL1 (human) inhibition. AlphaScreen L3MBTL1–H3K9me1 peptide binding. Potency, µM (titrated, usually from 57.1 µM), inactives show at the top dose activity, negative = inhibition, most hits filed as inhibitors. 230,000 compounds, 0.66% hits. AID 485360; note: % is set by controls: 0 for no effect and ±100 for the full control effect; nearly all actives have a fitted effect of over 60% in size
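Displacement of a biotinylated histone H3(1-15) peptide monomethylated at Lys9 (75 nM) from L3MBTL1 (50 nM) was measured by AlphaScreen after a 30 min room-temperature compound incubation; cefsulodin titration served as intraplate control.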
Sfp inh: blocks B. subtilis Sfp PPTase activity. Biochemical Sfp PPTase activity, qHTS. Potency, µM, for the others: largest response in the series, negative = inhibition, hits mostly inhibitors. 310,000 compounds, 3.5% hits;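 note: the enzyme is Sfp with the accession as filed and its product quenches rhodamine fluorescence; 0% = enzyme reaction without inhibitor and -100% = no enzyme wells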
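Sfp 15 nM + cpd, 15 min RT; start w/ rhodamine-CoA 5 uM, BHQ-2-YbbR 12.5 uM (final); 50 mM Hepes pH 7.6, 10 mM MgCl2, 0.01% NP-40, 0.01% BSA; read 525/598 nm at 0 and 30 min.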
HP1b chromo inh: blocks HP1-beta chromodomain binding to methylated histone tails; P83916; AlphaScreen HP1-beta / biotin-H3K9me3 peptide binding; Potency, µM (top dose mostly 114 µM), for inactives: top-dose activity change, negative = inhibition, hits mostly inhibitors; 390,000 compounds, 0.56% hits; note: nearly all actives have a fitted effect of over 70% in size
Target sequence (P83916 whole entry, looked up): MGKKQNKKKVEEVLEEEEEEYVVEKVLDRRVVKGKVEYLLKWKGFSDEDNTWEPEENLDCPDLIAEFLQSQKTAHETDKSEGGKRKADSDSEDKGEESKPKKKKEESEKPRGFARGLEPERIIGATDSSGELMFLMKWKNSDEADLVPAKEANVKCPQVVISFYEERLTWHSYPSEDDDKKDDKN
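AlphaScreen: HP1-beta (50 nM) preformed 30 min with biotin-H3(1-18)K9me3 peptide (50 nM) in PBS pH 7.4, 0.01% Tween-20. Compound added for 30 min at RT, then streptavidin donor/nickel chelate acceptor beads (10 ug/mL) for 30 min.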
* marks the source's active call; other numbers are inactive results; ? = inconclusive; nt = no result shown; ! = not active in a repeat; [ ] = remark or other dose. Calls come from the whole dose curve; as a rule, active = well fitted curve in the direction sought with a large enough effect; inconclusive = small, poorly fitted or top-dose-only effect, or another doubt; inactive = no such curve, though single readings can be large; an effect the other way counts as inactive or inconclusive. Potency is the fitted concentration of half-maximal effect.

SMILES	BAZ2B block	G9a block	JMJD2A Tudor inh	L3MBTL1 block	Sfp inh	HP1b chromo inh
COCn1c2ccccc2c2nnc(C(C)=O)nc21	nt	nt	nt	nt	0.7%	nt
COc1ccc2[nH]c(=O)c(-c3nnn(-c4ccccc4)n3)cc2c1	0.2%	-50.3%[59 µM]	0.0%	11.0%	-15.1%	43.3%
COc1ccc(CN2CCN(C(=O)CC(C)C)CC2)cc1	?	nt	7.94µM*	0.2%	-33.5%	?
CCC(=O)Nc1nc2nc(-c3ccccc3)cc(=O)n2[nH]1	-29.1%	44.7µM*	?	nt	11.0%	-9.6%
COc1ccc(-c2ccccc2[C@H]2[C@@H]3C=CC[C@@H](C)[C@@H]3C(=O)N2Cc2ccccc2)cc1	nt	-30.8%[59 µM]	-30.1%	1.4%	?	24.5%
C=C(C)C(=O)Nc1cccc(C2=NOC3(C2)C[C@H](C(N)=O)N(C(=O)c2ccccc2C(=O)c2ccccc2)C3)c1 (stereo partly specified)	10µM*	?	7.94µM*	nt	-4.2%	?
O=C(c1cccc(N2C(=O)c3ccccc3C2=O)c1)N1CCCCCC1	?	22.4µM*	0.0%	nt	-16.9%	44.4%
Oc1ccc(Cl)cc1C1C=C(c2ccc3c(c2)OCO3)NC(c2ccc(Br)cc2)N1 (stereo unspecified)	nt	nt	-18.5%[57.1 µM]	nt	nt	2.1%[57 µM]
CC(C)CC(NC(=O)c1ccc(Cl)cc1)C(=O)O (stereo unspecified)	-2.6%	16.6%	-13.5%	nt	16.2%	22.8%
COc1ccc(Cl)cc1NC(=S)NNC(=O)c1cccnc1	4.6%	25.1µM*	-25.3%	nt	7.0%	2.5%
Cc1cc(F)ccc1NC(=O)C1CCN(C(=O)c2cnn(-c3ccccc3)c2-n2cccc2)CC1	-0.1%	2.4%[59 µM]	5.4%	nt	nt	28.4%
Cc1cccc(NC(=O)CSc2c3c(nc4ccccc24)CCC3)n1	-5.1%	15.7%[59 µM]	-0.7%	nt	12.3%	26.1%
CC1=CC23C(=O)C(C=C(CO)[C@@H](O)[C@]2(O)[C@H]1O)[C@H]1[C@@H](C[C@H]3C)C1(C)C (stereo partly specified)	nt	nt	nt	nt	-1.4%	nt
O=C(Nc1cccc(F)c1)N1CC2(CCN(C(=O)c3cc(C(F)(F)F)cc(C(F)(F)F)c3)CC2)C1	nt	39.3%[12.7 µM]	nt	nt	13.7%	nt
COC(=O)c1ccc(C(=O)OC)nc1	1.2%	3.2%[59 µM]	-2.9%	1.3%	24.2%	24.3%
CCO[C@@H]1OC(C(=O)NCc2nc3ccccc3[nH]2)=C[C@H](c2ccc(C(F)(F)F)cc2)[C@H]1CCCO	-14.0%	26.9%[59 µM]	-23.7%	10.9%	1.5%	36.3%
COc1ccc(-n2cnnc2SCC(=O)NC2CCCCC2)cc1	nt	nt	-7.5%	6.9%	nt	13.0%
COc1ccccc1/C=C1\CCCC2=C1Nc1nnnn1C2c1ccccc1OC (stereo unspecified)	?	10µM*	?	-3.7%	50.1µM*	7.0%
CC(=O)c1cccc(NC(=O)CSc2ncc3c(n2)-c2cc(Cl)ccc2N(Cc2ccccc2)S3(=O)=O)c1	4.8%	-4.8%[59 µM]	-10.1%	nt	nt	9.2%
CCc1nc(SCC(=O)NNC(=O)C(C)C)c2ccccc2n1	-4.7%	19.7%[59 µM]	-11.1%	9.3%	3.6%	14.2%
Cc1cc(C)n2nc(SCC(=O)Nc3c(C)n(C)n(-c4ccccc4)c3=O)nc2n1	?	44.7µM*	18.2%	-0.5%	6.3%	15.4%
Cc1ccc(C)c(Cn2c(=O)n(CC3CCC(C(=O)N4CCOCC4)CC3)c(=O)c3sccc32)c1 (stereo unspecified)	-24.7%	-2.7%[59 µM]	-25.0%	nt	nt	27.2%
COc1ccccc1-c1cc(C(=O)NC2CCN(C)CC2)c2ccc(Cl)c(C)c2n1	-0.5%	14.2%	-13.7%	nt	56.2µM*	26.8%
O=C(c1cccc(N2C(=O)C3C4C=CC(C4)C3C2=O)c1)N1CCCCCC1 (stereo unspecified)	1.6%	1.26µM*	-1.2%	nt	17.8%	19.4%
O=C(NNC(=S)NC(=O)c1ccc(Br)cc1)c1ccc([N+](=O)[O-])cc1	3.5%	-9.1%[0.501 µM]	-32.9%	-6.0%[2.29 µM]	-12.0%	-15.4%
SMILES	BAZ2B block	G9a block	JMJD2A Tudor inh	L3MBTL1 block	Sfp inh	HP1b chromo inh
CCOC(=O)c1oc2c(C)c(O)ccc2c(=O)c1-c1nncn1-c1ccccc1	-6.1%	24.3%[59 µM]	-8.9%	6.5%	12.8%	17.0%
Cc1ccccc1N1CCN(C2=NC(=O)/C(=C\c3cccs3)S2)CC1	-32.2%	50.1µM*	-32.0%	-13.7%	-19.9%	4.1%
CC(=O)N[C@@H](C)c1nc2ccccc2n1CCCN1CCN(c2nc(-c3ccc(C)cc3)cs2)CC1	?	44.7µM*	?	-22.7%	-14.7%	-17.2%
CCN(c1ccccc1)S(=O)(=O)c1ccc(Cl)c(NC(=O)CN2CCN(C)CC2)c1	-22.8%	?	-15.8%	-1.7%	nt	23.6%
CCc1ccc(/C=C2\SC(=S)N(CCC(=O)NCCCN3CCOCC3)C2=O)cc1	35.5µM*	nt	?	nt	-12.8%	-7.7%
O=C(CN1C(=O)COc2ccc(S(=O)(=O)N3CCOCC3)cc21)N1CCN(c2ccccc2)CC1	17.2%	3.9%[59 µM]	-14.6%	nt	nt	67.6%
O=C(O)c1ccc(N=Nc2c(O)[nH]c3ccc(Br)cc23)cc1	79.4µM*	8.5%[2.33 µM]	?	nt	10µM*	20.9%
CC(=O)NN1C(=O)/C(=C/c2ccc(Br)o2)SC1=S	-37.5%	50.1µM*	13.0%[11.4 µM]	nt	56.2µM*	50.1µM*
Brc1ccc(-c2nc3ncccn3c2NC2CCCCC2)o1	-32.9%	10µM*	-33.9%[57.1 µM]	nt	-1.0%	?
CNC(=O)C(C#N)(Cc1cc(C(C)=O)ccc1OC)Cc1cc(C(C)=O)ccc1OC	-12.9%	-24.6%	-1.4%	nt	9.5%	6.6%
O=C(CNCc1ccccn1)N1CCc2ccccc2C1	3.98µM*	-106.6%[59 µM]	?	nt	-22.8%	8.7%
Cc1ccc2nsnc2c1NC(=O)COc1ccccc1F	-19.4%	56.2µM*	-2.7%	0.1%	11.8%	30.0%
COc1ccccc1N1CCN(C(=O)c2ccc3c(c2)NC(=O)C(CSCc2ccccc2C)N3)CC1 (stereo unspecified)	50.1µM*	?	nt	nt	50.1µM*	nt
CCOc1ccc(-n2nc(CO)c(C(=O)NCCCc3ccccc3)n2)cc1	9.0%	2.9%[59 µM]	-4.4%	nt	nt	45.4%
CCn1cc(C(=O)O)c(=O)c2cc(F)c(N3CCNC(C)C3)c(F)c21 (stereo unspecified)	nt	11.2µM*!	nt	nt	-2.4%	nt
CCCCCCn1c(SCC(C)C)nc2c1c(=O)[nH]c(=O)n2C	-1.6%	?	-3.7%	-2.6%	7.2%	23.6%
O=S(=O)(c1ccc(N2CCN(CCO)CC2)nc1)N1CCOCC1	-4.7%	6.3%[0.501 µM]	-4.1%	-3.8%	nt	14.5%
Cc1ccc(-n2nc3ccc(N)cc3n2)cc1C	50.1µM*	10µM*	-24.6%	-20.1%	-21.2%	-12.0%
[C-]#[N+]/C(C#N)=C\c1cc(C(C)(C)C)c(O)c(C(C)(C)C)c1	nt	nt	nt	nt	44.7µM*	nt
CCOC(=O)c1ccc(S(=O)(=O)NNC(=O)COc2cccc(C)c2)cc1	-1.0%	-18.7%[59 µM]	6.7%[57.1 µM]	10.4%	18.2%	40.7%
